LASV entry inh – qHTS for Inhibitors of binding or entry into cells for Lassa Virus. Lassa virus pseudotype entry inhibition, cell reporter. Potency, µM (doses to about 37.9 µM), actives largely listed as inhibitors. 300,000 tested, 1.2% active; calls by dose curve; tested in HEK293 cells; further: nearly all actives have a fitted effect of over 50% in size
HCMV inh – qHTS Assay for inhibitors of the human cytomegalovirus (HCMV); HFF cells, HCMV-luciferase reporter, 72 h; stronger effect = lower value; activity change, negative = inhibition, % at 57.5 µM; 410,000 tested, 4.5% active; AID 1259415, 2018; in the data active means activity change below about -60%; inconclusive means no clear call, values can overlap the other calls; inactive means above about -39%
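Two-dose cell screen: HFF monolayers treated with compounds and infected with luciferase-expressing HCMV at 1 PFU/cell, 72 h at 37C, then lysed for luciferase measurement.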
FMDV inh – High Throughput Screening for Foot and Mouth Disease Virus Antivirals | FMDV antiviral cell-based qHTS | Potency, µM (top dose mostly 57.9 µM), most hits filed as inhibitors | 410,000 tested, 1.2% active | AID 1159524, 2015; calls by dose curve; tested in HEK293T cells; further: read-out not given here; nearly all actives have a fitted effect of over 45% in size
HCV inhibitor – qHTS Assay for Inhibitors of Hepatitis C Virus (HCV) | Huh7.5.1 HCVcc-Cre infection, luciferase reporter, 44 h | Potency, µM (titrated, usually from 41.8 µM), most hits filed as inhibitors | 340,000 tested, 3.4% active; active means well fitted inhibition curve with a large enough effect; inconclusive means small, poorly fitted or top-dose-only effect, or another doubt; inactive means no such curve, though single readings can be large or run the other way
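Reporter virus HCVcc-Cre (~0.5 moi) infects cells exposed to compound; seeding density 1,000 cells/well with 4 h settling beforehand. Luminescence, 15 sec read, taken 44 h post-infection following a 15 min RT substrate incubation.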
MARV entry inh – qHTS for inhibitors of binding or entry into cells for Marburg Virus. Marburg virus pseudotyped entry inhibition, cell reporter. Potency, µM (series often up to 37.8 µM), hits mostly inhibitors. 300,000 tested, 1.8% active; calls by dose curve; tested in HEK293 cells
Numbers stand for hits; i = inactive; ? = inconclusive; nt = no result shown; [ ] = another dose, or the depositor's remark. Shown are actives, neighbours in structure and some others; about 7.9% of the full set was active somewhere.

SMILES | LASV entry inh | HCMV inh | FMDV inh | HCV inhibitor | MARV entry inh
CC(/C=N/NC(=O)Cn1cnc2ccccc21)=C\c1ccccc1 | ? | -70 | i | i | i
Cc1nn(-c2ccc(F)cc2)c2sc(C(=O)N3CCCCCC3)cc12 | i | i | i | 14µM | i
CCOC(=O)C1=C(CSc2nc3c(cc2C#N)CN(C)CC3)OC(N)=C(C#N)C1c1ccc(F)cc1 (stereo not given) | i | i | i | 10µM | ?
O=S1(=O)c2cccc3cccc(c23)N1CCCN1CCN(c2ccc(F)cc2)CC1 | nt | nt | i | nt | nt
CCc1nnc(SCC(=O)Nc2ccc(F)cc2F)c2cc3sc(C)cc3n12 | i | i | i | nt | nt
Cc1ccc(NC(=O)C2CC(=O)N(c3ccc(OC(C)C)cc3)C2)cc1 (stereo not given) | i | i | i | nt | nt
COCC(=O)Nc1cc(C(=O)N2CCCOc3c(cccc3OC)C2)c2c(c1)nc(C1CCC1)n2C | nt | nt | i | nt | nt
CC1CCN(C(=O)CN2C(=O)c3ccccc3S2(=O)=O)CC1 | 7.9µM | i | i | i | ?
COc1cc(NC(=O)C2CCCCC2)c2ncccc2c1 | i | i | i | 10µM | i
CC(=O)c1ccc2c(c1)Cc1cc(C(C)=O)ccc1-2 | ? | i | i | i | i
Cc1nn2c(NC(C)C)c3c(nc2c1-c1ccccc1)CCC3 | ? | i | i | i | ?
Cc1cccc2nc(C(=O)Nc3cccc(C(=O)NC4CC4)c3)cn12 | nt | i | i | i | nt
O=c1c2ccccc2nc(/C=C/c2ccc(Br)cc2)n1CCCO | nt | -71 | i | ? | nt
CCOC(=O)NN=C1C[C@@H](O)[C@@H](O)[C@@H]2[C@H]3C(=O)N(Cc4ccc5c(c4)OCO5)C(=O)[C@@H]3CC[C@H]12 | nt | nt | nt | nt | i
CCCc1nnc(N2C(=O)c3oc4ccc(F)cc4c(=O)c3C2c2ccc(C(=O)OC)cc2)s1 (stereo not given) | i | i | i | nt | i
CCCC(=O)NC1CCCc2c1cnn2-c1ccc(C)c(C)c1 (stereo not given) | nt | i | i | i | nt
Cc1cnc(C(=O)Nc2cccc3cccnc23)cn1 | 1.6µM | -89 | i | ? | ?
Cc1ccc(C)c(N2CCN(S(=O)(=O)c3cc(-c4cc(C)no4)ccc3C)CC2)c1 | i | i | i | nt | nt
CCSc1ncc(Cl)c(C(=O)Nc2ccccc2)n1 | i | i | i | i | i
COCCCn1c(=N)c(C(=O)NCc2cccnc2)cc2c(=O)n3cc(C)ccc3nc21 | i | i | i | nt | i
Cc1nn(-c2ccccc2)nc1C(=O)Nc1ccc2c(c1)OCCO2 | i | i | i | ? | ?
O=C(N/N=C/c1ccco1)c1cc(-c2ccc3ccccc3c2)n[nH]1 | ? | ? | i | i | 13µM
CCOC(=O)c1ccc(NC(=O)c2nc(SC(C)C)ncc2Cl)cc1 | ? | i | i | nt | i
O=c1c2ccccc2nc(/C=C/c2ccc([N+](=O)[O-])o2)n1CCCO | 4.5µM | -108 | ? | 2.2µM | 2µM
O=C(/C=C/c1cccc([N+](=O)[O-])c1)n1cnc2ccccc21 | ? | -99 | 14µM | ? | ?
SMILES | LASV entry inh | HCMV inh | FMDV inh | HCV inhibitor | MARV entry inh
CC(C)c1ccc(NC2CCCN(C(=O)c3ccc(N4CCOCC4)cc3)C2)cc1 (stereo not given) | i | i | 28µM | ? | i
Cc1ccc(S(=O)(=O)N2CCN(C(=O)c3c(C)nn(-c4ccccc4)c3Cl)CC2)cc1 | ? | -75 | nt | ? | i
CCOC(=O)c1c(C)oc2c1c(C(c1ccncc1)N1CCOCC1)c(O)c1ccccc12 (stereo not given) | ? | i | i | 13µM | ?
O=C(Cc1coc2ccc3ccccc3c12)Nc1nccs1 | ? | i | i | i | i
CC(=O)OC(C)(C)/C=C/C(=O)[C@](C)(O)[C@H]1[C@H](O)C[C@@]2(C)[C@@H]3CC=C4[C@H](C[C@H](O)C(=O)C4(C)C)[C@]3(C)C(=O)C[C@]12C | 0.29µM | nt | 18µM | i | ?
Cc1ccc(-c2nnc(SCCC(=O)N3CCOCC3)o2)cc1 | ? | -101 | i | i | i
COc1ccc(CCn2c(=N)c(C(=O)NC3CCCC3)cc3c(=O)n4ccccc4nc32)cc1 | i | -101 | i | ? | i
O=[N+]([O-])c1ccc(N/N=C/c2ccc(O)c(O)c2O)c(S(=O)(=O)N2CCOCC2)c1 | i | i | ? | ? | i
COc1ccc(CC2(CO)CCN(Cc3cnn(-c4ccc(F)cc4)c3)CC2)cc1 | nt | i | ? | 10µM | nt
Cc1cccn2c(=O)c3cc(C(N)=S)c(=N)n(CCCN4CCOCC4)c3nc12 | nt | -64 | ? | ? | nt
CC(C)(C)C(=O)Nc1nnc(SCC(=O)NCc2cccs2)s1 | ? | i | i | i | i
CCN(CC)CC(=O)NN=C(c1ccccc1)c1ccccc1 | i | i | i | i | ?
COc1ccccc1-n1cc(CN2CCC3(CCC(CNC(=O)c4ccccc4)O3)CC2)cn1 (stereo not given) | nt | nt | i | nt | nt
Cc1cccc(-c2nnc(SCCC(=O)O)o2)c1 | 1.3µM | -88 | ? | nt | ?
Cc1cc(C)c(S(=O)(=O)N2CCN(C(=O)c3c(C)nn(-c4ccccc4)c3Cl)CC2)c(C)c1 | ? | -72 | 25µM | ? | 14µM
CN(C)c1ccnc2sc(C(=O)NCc3ccccc3)c(N)c12 | ? | i | nt | 13µM | i
CCCc1cc(NCc2ccccn2)n2nc(C)c(-c3ccccc3)c2n1 | ? | -95 | i | ? | ?
COc1ccc(S(=O)(=O)N2CCN(C(=O)c3c(C)nn(-c4ccccc4)c3Cl)CC2)cc1 | ? | i | ? | i | i
CC(=O)c1ccccc1-c1ccc2c(c1)CC(CNC(=O)Cc1c[nH]c3ccccc13)O2 (stereo not given) | nt | nt | i | nt | nt
CC1(C)COC(/C=C/c2ccc([N+](=O)[O-])cc2)=N1 | ? | -101 | i | ? | ?
O=C(O)C[C@H](NC(=O)COc1ccc(Cl)cc1Cl)C(=O)O | nt | nt | nt | nt | i
CCOc1ccc(NC(=O)CSc2nc3nc4c(cc3c(=O)n2CC)COC(C)(C)C4)cc1 | i | i | i | 3.2µM | i
COc1ccc(S(=O)(=O)N2CCOCC2)cc1NC(=O)/C=C/c1ccccc1 | ? | i | i | ? | ?
CC(C)(C)c1ccc(-n2ncc3c2CCCC3NC(=O)C2=NNC(=O)CC2)cc1 (stereo not given) | nt | -81.3 | ? | ? | nt
COc1cc(C(=O)N(C)CCOc2ccccc2)ccc1OCC(=O)Nc1cccc(C(F)(F)F)c1 | i | -69 | ? | 2.8µM | ?
SMILES | LASV entry inh | HCMV inh | FMDV inh | HCV inhibitor | MARV entry inh
Cn1cc(C(=O)c2ccc(Cl)cc2Cl)cc1C(=O)N/N=C(\N)COc1ccccc1 | ? | i | i | i | ?
CC(C)[C@@H](OCc1ccccc1)[C@H](C)C=NOC[C@@H](O)[C@H]1O[C@@H]2OC(C)(C)O[C@H]2[C@@H]1O | i | nt | nt | nt | i
CCc1ccc(-c2cc(C(=O)N/N=C/c3ccco3)[nH]n2)cc1 | nt | ? | i | i | i
CCCCCN(C(=O)CCC(=O)OCc1cccc(F)c1)c1c(N)n(CCCC)c(=O)[nH]c1=O | i | i | i | i | i
CCN1C(=NCCCOC(C)C)N[C@@H](CCc2ccccc2)[C@H](C(=O)OC)[C@H]1C | nt | nt | nt | nt | i
CCCS(=O)(=O)NC(=O)C1(C)CCCN(C(=O)CCc2cccs2)C1 (stereo not given) | nt | i | i | nt | nt
CCOC(=O)c1c(-c2ccccc2)csc1NC(=O)c1nc(S(=O)(=O)CC)ncc1Cl | i | -98 | 14µM | nt | ?
COc1ccc(Nc2cc3c(cn2)cc(-c2cccc(F)c2)n3C)cn1 | nt | i | nt | nt | nt
O=C(COC(=O)CNC(=O)c1ccc([N+](=O)[O-])o1)Nc1ncc(C(F)(F)F)cc1Cl | nt | i | i | 2.8µM | nt
